The whole screen tested about 48,000 compounds, of which about 13,000 (27%) showed an effect of 50% or more. The list shows a part of the results.
tested on: Wolbachia pipientis; test: Anti-Wolbachia Cell-Based Screen; assay type: functional; parameters: scale not given: in the data most compounds retested in dose-response had high values; conditions: 5 µM

| SMILES | Percent Effect [%] |
| --- | --- |
| CC(c1ccc(F)cc1)n1ccnc1-c1cc2n(n1)CCCNC2 (stereo unspecified) | -9.513 |
| O=S1(=O)CCCN(Cc2ccccc2OCC(F)(F)F)CC1 | 7.623 |
| Cc1cnccc1CN1CC[C@H](Oc2cccc(F)c2)[C@@](C)(O)C1 | 130.7 |
| Cn1nccc1-c1nc2c(cc1C(=O)O)CCN(C(=O)C1CC1)CC2.O=C(O)C(F)(F)F | -10.62 |
| O=C(CCC1CCCO1)N1CCc2nc(-c3cnccn3)nc(O)c2C1 (stereo unspecified) | 116.1 |
| Cc1ccc(C(NC(=O)Cc2nc3ncccn3n2)C2CC2)cc1 (stereo unspecified) | -15.47 |
| COc1ccc(CNC[C@H]2COCc3nc4cccnc4n32)cn1 | 2.273 |
| CC(O)CN1CCC(CNCc2cccc(C(N)=O)c2)CC1 (stereo unspecified) | 1.784 |
| O=C(c1cscn1)N1CCc2ncnc(-c3ccncc3)c2CC1 | 110.3 |
| Cc1ccc(CN(C)C(=O)CN2CCCC(Cn3cncn3)C2)o1 (stereo unspecified) | 96.55 |
| COc1ccc(CNCCc2cc(F)cc3c2OCOC3)cc1O | 19 |
| CNC(=O)CN(C)C1CCN(c2ccc(Cl)cc2)CC1 | 12.22 |
| CC(C)NC(=O)C1CCN(Cn2ccc(-c3ccc(F)cc3)n2)CC1 | 3.574 |
| CN(C)C(CNCc1nc(-c2ccsc2)no1)c1ccco1 (stereo unspecified) | 15.02 |
| Cn1ccc(C(=O)N(CC(F)(F)F)c2cccc(Cl)c2)cc1=O | -11.93 |
| CCc1nsc(N2CCN(C(=O)c3ccnc(N(C)C)c3)CC2)n1 | -3.339 |
| O=C(O)C(F)(F)F.O=C1CC(c2ccccc2)C2(CCN(Cc3nccs3)CC2)N1 (stereo unspecified) | 100.6 |
| CC(=O)N1CCC2(CC1)COC(COCc1ccccn1)C2.O=C(O)C(F)(F)F (stereo unspecified) | -3.959 |
| Cc1ccc(NC2CCN(C(=O)c3ccco3)CC2)nn1 | 66.81 |
| CC(c1ccccc1)N(C)C(=O)CN1CCCc2cc(F)cc(F)c21 (stereo unspecified) | -34.4 |
| O=C(CSCC1CC1)N1CCCN(c2ccc(F)cc2)CC1 | 101.8 |
| Cc1ccc(C2CN(C(=O)NCc3nnc4ccccn34)CCO2)o1 (stereo unspecified) | -6.842 |
| COCCOCC(=O)N(Cc1cccc(C)c1)C(C)C | -6.619 |
| Cc1cc(NC2CCN(c3ccccc3)C2)n2ncnc2n1 (stereo unspecified) | -12.56 |
| CCOC1CC2(CCN(C(=O)Cc3ccccn3)CC2)C1.O=C(O)C(F)(F)F | -13.33 |
| O=C(O)C(F)(F)F.O=C(c1ccc(O)cc1)N1C[C@@H]2CCN(c3cccnc3)C[C@@H]2C1 | 9.269 |

| SMILES | Percent Effect [%] |
| --- | --- |
| COCCN1CCOCC2(CCN(c3cnccn3)CC2)C1.O=C(O)C(F)(F)F | -15.76 |
| O=C(NC1CC1)N1CC[C@@H](O)[C@@H]1Cc1ccccc1 | 101.4 |
| Cc1nnc2n1CCN(C(=O)c1cn(-c3ccccc3Cl)nn1)C2 | -0.6863 |
| NC1(CN2CCCCC2)CCCCC1 | 100.8 |
| COc1ncccc1C(=O)N1CCC(CNC(C)=O)CC1 | -0.8543 |
| COCCN(C)C(=O)Nc1ccc2c(ccn2CC(=O)N(C)C)c1 | 5.654 |
| Cc1nc(N2CCC(C(O)c3nccn3C)CC2)c2cccnc2n1 (stereo unspecified) | -5.3 |
| c1ccc(-c2nnn3c2COC(CNCC2CC2)C3)cc1 (stereo unspecified) | -10.69 |
| Cc1ccccc1-n1cnnc1SCCOCC1CCCO1 (stereo unspecified) | -11.81 |
| CC(C)c1cc(COCCC(=O)O)no1 | 121.8 |
| CCSCc1cccc(NC(=O)N(C)Cc2ncnn2C)c1 | -22.36 |
| O=C(NCc1nnc2n1CCCC2)N(Cc1ccccc1F)C1CC1 | -10.57 |
| COc1ccccc1N1CCCC(Nc2ncccn2)C1=O (stereo unspecified) | -13.39 |
| Cc1nc(CN2CC[C@H]3[C@H]2CCN3c2nncs2)cs1.O=C(O)C(F)(F)F.O=C(O)C(F)(F)F | 10.04 |
| COc1ccc(N2CCN(Cc3nc(CSC)no3)CC2=O)cc1 | 98.96 |
| CCCc1noc(CCCC(=O)N2CCCC(n3ccnc3C)C2)n1 (stereo unspecified) | -4.622 |
| Clc1cncc(N2CCCC2c2nnc3n2CCCCC3)n1 (stereo unspecified) | 118.9 |
| Cc1cccc(Nc2nccnc2C2CCCN(CC(=O)N(C)C)C2)n1 (stereo unspecified) | 110.8 |
| O=C1CN(C(=O)CC2C(=O)NCCN2CC2CCCCC2)CCN1 (stereo unspecified) | -19.63 |
| CN(C)c1cnn(Cc2nc3ccccc3n2C)c(=O)c1 | 116.1 |
| Cc1cncc(C(=O)N2CC[C@@H]3[C@H]2CCC(=O)N3CCN(C)C)c1.O=C(O)C(F)(F)F.O=C(O)C(F)(F)F | -10.7 |
| CC(C)c1ccc(NC2CCCN(Cc3ccncc3)C2)cc1 (stereo unspecified) | -12.89 |
| Cc1noc(-c2ccc(N3CCCC(C(=O)c4nccn4C)C3)nc2)n1 (stereo unspecified) | 20.25 |
| COc1ccc(CN2C[C@H]3CN(C(=O)c4ccno4)CCN3C2=O)cc1 | -1.817 |
| CCCNS(=O)(=O)c1ccc(C(=O)NC(CC)c2cnn(C)c2)cc1 (stereo unspecified) | -2.749 |
